Assay results reported in publication PMC7826789 (International Journal of Molecular Sciences, 2021).

Tested on: IKBKE

Row | SMILES | Kinases covered
1 | Cc1cc(O)cc(C)c1/C=C/c1cncc(C(N)=O)c1 [GW435821X] | IKBKE
2 | COc1cc(/C=N/Nc2ncnc3[nH]ncc23)ccc1O [GW578748X] | IKBKE
3 | Cl.O=C1Nc2ccc(-c3cccnc3)cc2C1=Cc1cc(Br)c(O)c(Br)c1 [GW429374A] | IKBKE

Tested on: INSR

Row | SMILES | Kinases covered
4 | CCc1cc(Nc2nccc(-c3c(-c4ccc(OC)c(C(=O)Nc5c(F)cccc5F)c4)nc4ccccn34)n2)c(OC)cc1N1CCC(N2CCN(S(C)(=O)=O)CC2)CC1 [GSK1904529] | INSR
5 | CN(C)C/C=C/C(=O)Nc1ccc(C(=O)Nc2cccc(Nc3ncc(Cl)c(-c4c[nH]c5ccccc45)n3)c2)cc1 [THZ1] | INSR
6 | COc1cc(N2CCN(C(C)C)CC2)ccc1Nc1nc(Nc2ccc(F)cc2C(=O)NC[C@@H](O)CO)c2cc[nH]c2n1 [GSK1392956A] | INSR
7 | COc1cc(C)c(N(C)C(=O)CN(C)C)cc1Nc1nc(Nc2cccc(F)c2C(N)=O)c2cc[nH]c2n1 [GSK2219385] | INSR

Tested on: IRAK1

Row | SMILES | Kinases covered
8 | COc1cc2ncnc(Nc3ccc(F)c(Cl)c3)c2cc1O[C@H]1CC[C@H](N)CC1 [BIBW3133BS] | IRAK1
9 | COC[C@@H](C)N[C@H]1CC[C@H](Nc2cc(-c3cccc(NCC4(C#N)CCOCC4)n3)c(Cl)cn2)CC1 [NVP-2] | IRAK1
10 | Cc1cc(NC(=O)c2cccc(NC(=O)/C=C/CN(C)C)c2)ccc1Nc1nccc(-c2cccnc2)n1 [JNK-IN-7] | IRAK1

Tested on: JAK2

Row | SMILES | Kinases covered
11 | NC(=O)c1cccnc1COc1cc(-c2ccc(N3CCOCC3)nc2)cc2ncccc12 [BI01125081] | JAK2
12 | COc1cc(Nc2nccc(N3CCC(NC(=O)C4COc5ccccc5O4)C3)n2)cc(OC)c1OC (stereo not shown) [GSK1379761] | JAK2
13 | C[C@@H]1CCN(C(=O)CO)C[C@@H]1N(C)c1ncnc2[nH]ccc12 [PFE-PKIS 34] | JAK2
